Reference: PubChem BioAssay AID489028 (Sanford-Burnham Center for Chemical Genomics, 2010)
The campaign covered roughly 10,000 compounds. About 5,600 (56%) were called active. Rule as the data show it: active = inhibition above about 40%; inactive = the rest. So high a share suggests a set chosen from earlier hits. Not all results are given here.

Each molecule was assayed against Protein Mdm4 (Homo sapiens) + E3 ubiquitin-protein ligase Mdm2 (Homo sapiens) (UniProt O15151+Q00987) (assay: Mdm2-MdmX complex disruptors, retested hits, confirmation, luminescence, single concentration (AID 489028)). Details: Mdm2-MdmX binding, luminescent assay; at 8 µM; hits give high values.
Sequence of Protein Mdm4 (Homo sapiens) + E3 ubiquitin-protein ligase Mdm2 (Homo sapiens) (O15151 whole entry, looked up): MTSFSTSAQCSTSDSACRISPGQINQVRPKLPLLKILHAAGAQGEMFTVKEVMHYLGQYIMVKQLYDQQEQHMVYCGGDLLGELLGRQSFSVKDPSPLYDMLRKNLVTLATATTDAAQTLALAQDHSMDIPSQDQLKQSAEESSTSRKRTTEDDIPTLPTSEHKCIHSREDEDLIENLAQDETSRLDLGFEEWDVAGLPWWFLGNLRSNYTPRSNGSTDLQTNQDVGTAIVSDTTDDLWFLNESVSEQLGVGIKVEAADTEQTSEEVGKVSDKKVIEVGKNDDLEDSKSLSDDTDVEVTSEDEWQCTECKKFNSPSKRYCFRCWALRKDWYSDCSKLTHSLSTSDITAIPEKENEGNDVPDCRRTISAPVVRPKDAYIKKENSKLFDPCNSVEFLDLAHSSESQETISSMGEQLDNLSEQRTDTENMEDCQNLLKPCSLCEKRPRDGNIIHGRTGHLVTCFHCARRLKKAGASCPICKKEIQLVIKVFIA
Sequence of Protein Mdm4 (Homo sapiens) + E3 ubiquitin-protein ligase Mdm2 (Homo sapiens) (Q00987 whole entry, looked up): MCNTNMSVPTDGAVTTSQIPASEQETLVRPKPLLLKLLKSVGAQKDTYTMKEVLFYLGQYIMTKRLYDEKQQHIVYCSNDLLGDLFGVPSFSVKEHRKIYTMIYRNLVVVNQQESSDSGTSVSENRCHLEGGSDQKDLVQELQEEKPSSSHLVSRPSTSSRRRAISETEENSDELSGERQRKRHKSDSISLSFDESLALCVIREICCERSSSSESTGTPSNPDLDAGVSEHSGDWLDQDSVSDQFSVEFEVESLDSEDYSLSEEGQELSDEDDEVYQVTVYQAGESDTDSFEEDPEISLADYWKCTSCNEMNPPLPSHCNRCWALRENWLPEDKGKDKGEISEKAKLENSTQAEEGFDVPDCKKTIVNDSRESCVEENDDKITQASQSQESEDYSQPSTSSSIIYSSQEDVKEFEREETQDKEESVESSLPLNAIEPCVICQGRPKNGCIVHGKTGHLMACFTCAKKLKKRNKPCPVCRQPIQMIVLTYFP

SMILES | inhibition
C=C(C)COc1ccc(-c2n[nH]c(C)c2-c2ccccc2OC)c(O)c1 | 18.3% (inactive)
O=C1c2ccccc2C2=Nc3ccccc3SC(c3ccccc3F)C12 (stereo not given) | 23.8% (inactive)
COc1cc2c(cc1NC(=O)COC(=O)/C=C/c1ccccc1)oc1ccccc12 | -6.7% (inactive)
COc1cc(OC)c(OC)cc1/C=N/Nc1ncnc2c1[nH]c1ccc(C)cc12 | 27% (inactive)
Oc1c(Br)cccc1/C=N/Nc1c(F)c(F)c(F)c(F)c1F | 58.2% (active)
CCc1nn(-c2cc(Oc3cccc4ccccc34)nc(-c3ccccc3)n2)c(N)c1C#N | 13.9% (inactive)
CC(C)=CC(=O)Nc1nnc(-c2ccc(F)cc2)s1 | -17.9% (inactive)
CCCCn1c(-c2cccc(C)c2)nc2cc3[nH]c(=O)c(C(C)C)nc3cc21 | 38% (inactive)
Cc1ccc(OCCOCCOc2ccc(Br)cc2/C=N\NC(=O)c2ccncc2)cc1 | 68% (active)
CC(C)(C)OC(=O)N1CCC(NC(=O)c2[nH]cnc2C(=O)N[C@@H](Cc2ccccc2)C(=O)OCc2ccccc2)CC1 | -8% (inactive)
COc1ccc(CNC(=O)C(c2ccc(O)cc2)N(Cc2ccco2)C(=O)c2snc(C(N)=O)c2N)cc1 (stereo not given) | 45% (active)
CCOC(=O)c1cc(NC(=O)c2ccc(Cl)cc2)c(=O)oc1-c1ccccc1 | 35.2% (inactive)
CCN(CC)CCC(c1ccc2c(c1)OCO2)c1c(OC)cc(OC)c2c(-c3ccccc3)cc(=O)oc12 (stereo not given) | 29.8% (inactive)
COC(=O)C1=C(Nc2ccc(C)cc2)C=C(C)C(C(=O)OC)C1c1ccc(F)cc1 (stereo not given) | 53.5% (active)
CN(C)CCCn1c(=O)n(Cc2ccccc2)c(=O)c2c3c(sc21)CCCCC3 | 37.5% (inactive)
COc1cccc(/C=N/Nc2cc(C)nc(-c3ccccc3O)n2)c1O | 93.8% (active)
Cc1ccc(-c2nn(C(C)(C)C)c3ncnc(N)c23)cc1 | 67% (active)
COc1ccc(C(=O)NC2CCCc3c2cnn3-c2cccc(C)c2C)c(OC)n1 (stereo not given) | 94.8% (active)
CC(=O)c1ccc(S(=O)(=O)N2CCN(C(=O)/C=C/c3ccc4ccccc4n3)CC2)cc1 | 71.5% (active)
CCOC(=O)N1CCN(C(=O)c2ccc(S(=O)(=O)c3ccc(C)cc3)c(NC(C)=O)c2)CC1 | 8.65% (inactive)
Cc1c(C(=O)Nc2cccc(Cl)c2)cn2c(nc3ccccc32)c1C#N | 9.95% (inactive)
CC(=O)c1ccc(Oc2cc(C)nc(-n3nc(C)cc3C)n2)cc1 | 51.8% (active)
O=C(COc1ccccc1F)Nc1nc(-c2ccccn2)cs1 | 53.6% (active)
C=CCSc1nsc(NC(=O)Nc2cccc(C(C)=O)c2)n1 | 66.8% (active)
COc1cccc(-n2c(SCC(=O)NC3CCCCC3)nc3n[nH]c(C)c3c2=N)c1 | 51.4% (active)
COC(=O)c1sc(-c2ccc(C(C)(C)C)cc2)cc1NC(=O)/C=C/C(=O)O | 52.6% (active)
OCCNc1nc(Nc2ccc(Cl)c(Cl)c2)nc2ccccc12 | 69.5% (active)
COc1ccc2sc(-c3ccccc3OC)c(-c3ccc(OCCN4CCCC4)cc3)c2c1 | 5.35% (inactive)

SMILES | inhibition
COc1ccc(C2C(C#N)=C(N)Oc3cc(N)ccc32)cc1OC (stereo not given) | 9.6% (inactive)
CN(NC(=O)c1ccccc1F)c1nc(C(F)(F)F)nc2ccccc12 | 57% (active)
CCCCC(O)(CCCC)C(=O)NN(C(=O)CCl)c1ccccc1 | 57.1% (active)
COc1ccc(Nc2ncnc3ccc(Br)cc23)c(OC)c1 | 74% (active)
CN(C)CCCN(C(=O)c1ccc(S(=O)(=O)N2CCCCCC2)cc1)c1nc2ccc(Br)cc2s1 | 21.9% (inactive)
O=C(NC(=O)c1ccccc1N1CCCCC1)Nc1ccc(Br)cc1 | 54.9% (active)
CCOc1cc(/C=C/c2nc3ccccc3c(=O)[nH]2)cc(Br)c1OC | 69.5% (active)
CSc1nc(N)c(C#N)c(-c2ccccc2Cl)c1C#N | 22.9% (inactive)
CC(C)=CCCC1(C)C=Cc2c(ccc3c2[nH]c2cc(O)c(C)cc23)O1 (stereo not given) | 20.9% (inactive)
CC1=C/C(=N\OS(=O)(=O)c2ccccc2)C=CC1=O | 45.8% (active)
CCOC(=O)c1ccc(NC(=O)c2nc[nH]c2C(=O)N[C@@H](CCCCNC(=O)OC(C)(C)C)C(=O)OC(C)(C)C)cc1 | 19.6% (inactive)
CCCCN(CCCC)CCC(O)c1cc2c(Cl)cc(Cl)cc2c2cc(C(F)(F)F)ccc12 (stereo not given) | 21.1% (inactive)
O=C(Nc1nc2ccc([N+](=O)[O-])cc2s1)c1ccc(S(=O)(=O)N2CCCc3ccccc32)cc1 | 88.2% (active)
COc1ccccc1N1CCN(C(=O)c2cc(=O)c3cc(C)cc(C)c3o2)CC1 | 66.8% (active)
CC12CCC(C(=O)N(NC(=O)c3ccccc3O)C1=O)C2(C)C (stereo not given) | 11.2% (inactive)
O=C(Nc1ccc(Cl)cc1)Nc1nnc(/C=C/c2ccccc2)s1 | 81.4% (active)
O=C(/C=C/c1ccc(Cl)cc1)Nc1ccc(Br)cn1 | 13.2% (inactive)
COc1ccc(C(C(=O)NC2CCCCC2)N(C(=O)CCl)c2ccccc2Cl)cc1 (stereo not given) | 100% (active)
Oc1ccc(N=Nc2nccs2)c(O)c1 | 35% (inactive)
Cc1cc(C)c2c(-c3ccc(F)cc3)c(C#N)c(=O)n(C)c2n1 | 12% (inactive)
COc1ccccc1/C=N\Nc1cc(C)nc(-n2nc(C)cc2C)n1 | 31.1% (inactive)
O=C(/C(=C/c1cccc(Cl)c1)c1nc2ccccc2[nH]1)c1ccccc1 | 43.5% (active)
CC[C@]1(C(=O)OC)[C@H]2C(=O)N(Cc3ccccc3)C(=O)[C@H]2[C@H]2CN=C(SCc3ccccc3)N21 | 70% (active)
CC1CCN(C(=O)c2ccc(S(=O)(=O)Cc3cc(F)ccc3F)c([N+](=O)[O-])c2)CC1 | 64% (active)
CC(C)n1cnc2c(Nc3cccc(Cl)c3)nc(N(CCO)CCCO)nc21 | 60.8% (active)
Cc1cccc(CN2CCC(CNC(=O)Nc3ccc(F)c(Cl)c3)CC2)c1 | 36% (inactive)
Cc1ccc2[nH]c(=O)c(CN(CCCN(C)C)C(=O)Nc3cccc(Cl)c3)cc2c1 | 44.1% (active)
